Results: PubChem BioAssay AID1259341 (Broad Institute, 2017)
A number with no mark means an inactive call. The source made the active and inactive calls.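 How the source made its calls: active means activity change under -35% in any replicate well, with more than 20 beads read in that well; inactive means the rest.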

The compounds below were run against Caspase recruitment domain-containing protein 9 (Homo sapiens) + E3 ubiquitin-protein ligase TRIM62 (Homo sapiens) (UniProt Q9H257+Q9BVG3) (assay: disruptors of CARD9-TRIM62 binding, primary screen, cell lysate, HEK293FT lysates, Luminex bead ELISA (AID 1259341;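 further: PE anti-Flag signal of Flag-CARD9 captured by myc-TRIM62 beads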)). Conditions: PE fluorescence, hits give low values, concentration not given here.
Chain of Caspase recruitment domain-containing protein 9 (Homo sapiens) + E3 ubiquitin-protein ligase TRIM62 (Homo sapiens) (Q9BVG3 whole entry, looked up, the tested form may be a part): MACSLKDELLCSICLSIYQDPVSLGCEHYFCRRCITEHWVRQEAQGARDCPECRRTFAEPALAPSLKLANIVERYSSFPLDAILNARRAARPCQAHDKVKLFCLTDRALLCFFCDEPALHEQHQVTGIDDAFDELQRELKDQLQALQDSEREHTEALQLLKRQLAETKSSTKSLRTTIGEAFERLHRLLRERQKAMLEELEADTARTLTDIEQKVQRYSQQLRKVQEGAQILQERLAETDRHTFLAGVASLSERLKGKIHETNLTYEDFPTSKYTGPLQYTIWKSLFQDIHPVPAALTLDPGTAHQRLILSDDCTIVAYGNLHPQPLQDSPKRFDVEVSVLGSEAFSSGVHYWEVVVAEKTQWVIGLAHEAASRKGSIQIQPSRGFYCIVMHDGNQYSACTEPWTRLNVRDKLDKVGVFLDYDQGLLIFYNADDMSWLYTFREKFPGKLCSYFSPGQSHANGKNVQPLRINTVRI
Chain of Caspase recruitment domain-containing protein 9 (Homo sapiens) + E3 ubiquitin-protein ligase TRIM62 (Homo sapiens) (Q9H257 whole entry, looked up, the tested form may be a part): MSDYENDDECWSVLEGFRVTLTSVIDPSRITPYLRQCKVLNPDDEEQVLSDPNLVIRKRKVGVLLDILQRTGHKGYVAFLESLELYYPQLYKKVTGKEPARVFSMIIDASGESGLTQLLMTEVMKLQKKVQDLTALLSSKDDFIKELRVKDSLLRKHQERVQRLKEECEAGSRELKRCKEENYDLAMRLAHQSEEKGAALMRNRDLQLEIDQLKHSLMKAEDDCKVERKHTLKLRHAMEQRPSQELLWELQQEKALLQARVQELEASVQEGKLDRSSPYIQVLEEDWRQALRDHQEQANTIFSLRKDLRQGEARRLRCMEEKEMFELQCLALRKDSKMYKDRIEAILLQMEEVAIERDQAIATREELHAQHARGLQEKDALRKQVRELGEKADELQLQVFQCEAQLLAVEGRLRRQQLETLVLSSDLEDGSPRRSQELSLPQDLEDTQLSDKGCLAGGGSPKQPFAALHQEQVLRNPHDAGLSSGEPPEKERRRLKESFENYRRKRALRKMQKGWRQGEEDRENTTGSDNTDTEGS

Compound | activity change, negative = inhibition
Cc1cc(C)c2c(N)c(C(=O)Nc3cccc4ccccc34)sc2n1 | -1.34%
O=C(Nc1ccc2oc(-c3ccncc3)nc2c1)c1ccc2c(c1)OCO2 | -8.29%
C[C@H](CO)N1C[C@H](C)[C@@H](CN(C)C(=O)C2CCCCC2)OCCCC[C@H](C)Oc2ccc(NS(=O)(=O)c3ccccc3)cc2C1=O | 6.21%
O=C(CN1CCOC1=O)N1CCC2(CCC(=O)N(CCCn3ccnc3)C2)CC1 | -6.82%
C[C@H](CO)N1C[C@H](C)[C@H](CN(C)C(=O)C2CCCCC2)OCCCC[C@H](C)Oc2ccc(NS(=O)(=O)c3cccs3)cc2C1=O | 6.16%
CC1=CCC(C(=O)O)C(C(=O)NC2CCCCC2)C1 (stereo unspecified) | -6.81%
Nc1ccc2ncccc2c1N | 1.19%
Cc1cccc(NC(=O)Cc2coc3ccc4ccccc4c23)n1 | -0.738%
O=C(Nc1ccc2oc(-c3cccnc3)nc2c1)c1ccc2c(c1)OCCO2 | 4.18%
NC(=O)C1(N2CCCCC2)CCN(c2ncc(NC(=O)c3ccccc3F)cc2C(=O)O)CC1 | -10.2%
Cc1ccc(-c2cc(C(=O)NCc3ccco3)c3ccccc3n2)o1 | -2.28%
O=C(NCCCN1CCOCC1)c1cc(-c2ccco2)nc2ccccc12 | -23.9%
N#Cc1c(-c2ccco2)cc(-c2ccccn2)nc1N | 1.52%
O=C(N/N=C/C=C/c1ccco1)c1cncc(Br)c1 | -8.78%
CCOc1cc2c(C#N)c(N3CCNCC3)nc(N)c2c(N)n1 | -2.85%
CCn1ccnc1C1CCN(C(=O)CCn2c(C)nc3ccccc32)CC1 | -6.29%
CCN(CCNC(=O)C1CCN(S(=O)(=O)c2c(C)noc2C)CC1)c1ccccc1 | -0.84%
O=C1C=C(c2ccccc2)Nc2ccccc2N1 | 2.64%

Compound | activity change, negative = inhibition
COc1ccc(S(=O)(=O)N2CCOCC2)cc1NC(=O)c1cccc(-n2cccc2)c1 | -8.72%
CCOC(=O)C1CCN(C(=O)CN(Cc2ccccc2)S(C)(=O)=O)CC1 | -5.24%
CCOC(=O)/C=C/S(=O)(=O)c1ccc(NC(C)=O)cc1 | -8.13%
COc1ccc(N2CC3=C(N2)c2ccccc2CC3)cc1 | 25.5%
Cc1cccc2nc(CSCc3ccco3)cn12 | -4.69%
CN(Cc1ccco1)S(=O)(=O)c1nnc(NC(=O)c2ccccc2)s1 | 13.7%
CC1(C)Cc2ccccc2-c2nc(-c3ccccc3)oc(=O)c21 | -0.338%
O=C(COC(=O)c1ccc(S(=O)(=O)NCc2ccco2)cc1)Nc1ccc(Cl)cn1 | -0.897%
O=C(Cc1ccc(S(=O)(=O)N2CCOCC2)s1)Nc1nc2c(s1)CCCC2 | -0.777%
Cc1ccc(-c2cc(C(=O)Nc3ccccn3)c3ccccc3n2)o1 | -4.7%
O=C(COc1cccnc1[N+](=O)[O-])c1ccc(Cl)s1 | -9.96%
C[C@H](CO)N1C[C@H](C)[C@@H](CN(C)C(=O)C2CCCCC2)OCCCC[C@H](C)Oc2ccc(NS(C)(=O)=O)cc2C1=O | 9.86%
O=C(CC1Nc2ccccc2OC1=O)Nc1ccc(Cl)cc1 (stereo unspecified) | 13.8%
C=CC(=O)N1CCCC2(CCN(CCN3CCCC3)C2=O)C1 (stereo unspecified) | -70.2% (active)
CCNc1ncc(C(=O)NCCc2nc3c(s2)CCCC3)cn1 | -3.32%
COc1ccc(-c2nc(SCC(=O)N3CCN(c4ccccc4OC)CC3)n[nH]2)cc1 | 23.5%
C(=N\n1cnnc1SCc1ccccc1)/c1ccco1 | 4.53%
CCc1ccc(Nc2nc(C(=O)NCc3ccc(N(C)C)cc3)nc3ccccc23)cc1 | -21%
